The list is not random: actives were taken first. Their share in the collection is about 1.3%.
MazF activator = activators of E. coli MazEF toxin-antitoxin RNase, primary screen, biochemical, fluorescence, uHTS | Endoribonuclease toxin MazF (Escherichia coli (strain K12)), P0AE70 | FAM/BHQ RNA-DNA oligo cleavage fluorescence, 5 h | activation, % at 20 µM | hit rate 0.32% among 350,000 | AID 504720, 2011; in the data active = activation above about 50%
Sa RN4220 lethal = growth inhibition of S. aureus RN4220, primary screen, OD600. 16 h. hit rate 0.33% among 330,000. inhibition, % (no concentration beside the values); in the data active = inhibition above about 85%;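 also: plate controls were untreated cells for no effect and reference antibiotic for full effect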
Sa ugtP lethal = growth inhibition of ugtP-null S. aureus, primary screen, RN4220 ugtP deletion, OD600; 16 h; growth inhibition, % (no concentration beside the values); hit rate 0.54% among 330,000; in the data active = growth inhibition above about 68%;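 also: plate controls were untreated wells for no effect and antibiotic for full effect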
TcdB inh = TcdB glycohydrolase inhibitors, primary screen, biochemical, single point, plate reader. Toxin B (Clostridioides difficile), P18177. hit rate 0.24% among 350,000. AID 652162, 2013. TcdB glycohydrolase enzymatic assay. inhibition, % at 9.99 µM; in the data active = inhibition above about 10%
Target sequence (P18177 whole entry, looked up): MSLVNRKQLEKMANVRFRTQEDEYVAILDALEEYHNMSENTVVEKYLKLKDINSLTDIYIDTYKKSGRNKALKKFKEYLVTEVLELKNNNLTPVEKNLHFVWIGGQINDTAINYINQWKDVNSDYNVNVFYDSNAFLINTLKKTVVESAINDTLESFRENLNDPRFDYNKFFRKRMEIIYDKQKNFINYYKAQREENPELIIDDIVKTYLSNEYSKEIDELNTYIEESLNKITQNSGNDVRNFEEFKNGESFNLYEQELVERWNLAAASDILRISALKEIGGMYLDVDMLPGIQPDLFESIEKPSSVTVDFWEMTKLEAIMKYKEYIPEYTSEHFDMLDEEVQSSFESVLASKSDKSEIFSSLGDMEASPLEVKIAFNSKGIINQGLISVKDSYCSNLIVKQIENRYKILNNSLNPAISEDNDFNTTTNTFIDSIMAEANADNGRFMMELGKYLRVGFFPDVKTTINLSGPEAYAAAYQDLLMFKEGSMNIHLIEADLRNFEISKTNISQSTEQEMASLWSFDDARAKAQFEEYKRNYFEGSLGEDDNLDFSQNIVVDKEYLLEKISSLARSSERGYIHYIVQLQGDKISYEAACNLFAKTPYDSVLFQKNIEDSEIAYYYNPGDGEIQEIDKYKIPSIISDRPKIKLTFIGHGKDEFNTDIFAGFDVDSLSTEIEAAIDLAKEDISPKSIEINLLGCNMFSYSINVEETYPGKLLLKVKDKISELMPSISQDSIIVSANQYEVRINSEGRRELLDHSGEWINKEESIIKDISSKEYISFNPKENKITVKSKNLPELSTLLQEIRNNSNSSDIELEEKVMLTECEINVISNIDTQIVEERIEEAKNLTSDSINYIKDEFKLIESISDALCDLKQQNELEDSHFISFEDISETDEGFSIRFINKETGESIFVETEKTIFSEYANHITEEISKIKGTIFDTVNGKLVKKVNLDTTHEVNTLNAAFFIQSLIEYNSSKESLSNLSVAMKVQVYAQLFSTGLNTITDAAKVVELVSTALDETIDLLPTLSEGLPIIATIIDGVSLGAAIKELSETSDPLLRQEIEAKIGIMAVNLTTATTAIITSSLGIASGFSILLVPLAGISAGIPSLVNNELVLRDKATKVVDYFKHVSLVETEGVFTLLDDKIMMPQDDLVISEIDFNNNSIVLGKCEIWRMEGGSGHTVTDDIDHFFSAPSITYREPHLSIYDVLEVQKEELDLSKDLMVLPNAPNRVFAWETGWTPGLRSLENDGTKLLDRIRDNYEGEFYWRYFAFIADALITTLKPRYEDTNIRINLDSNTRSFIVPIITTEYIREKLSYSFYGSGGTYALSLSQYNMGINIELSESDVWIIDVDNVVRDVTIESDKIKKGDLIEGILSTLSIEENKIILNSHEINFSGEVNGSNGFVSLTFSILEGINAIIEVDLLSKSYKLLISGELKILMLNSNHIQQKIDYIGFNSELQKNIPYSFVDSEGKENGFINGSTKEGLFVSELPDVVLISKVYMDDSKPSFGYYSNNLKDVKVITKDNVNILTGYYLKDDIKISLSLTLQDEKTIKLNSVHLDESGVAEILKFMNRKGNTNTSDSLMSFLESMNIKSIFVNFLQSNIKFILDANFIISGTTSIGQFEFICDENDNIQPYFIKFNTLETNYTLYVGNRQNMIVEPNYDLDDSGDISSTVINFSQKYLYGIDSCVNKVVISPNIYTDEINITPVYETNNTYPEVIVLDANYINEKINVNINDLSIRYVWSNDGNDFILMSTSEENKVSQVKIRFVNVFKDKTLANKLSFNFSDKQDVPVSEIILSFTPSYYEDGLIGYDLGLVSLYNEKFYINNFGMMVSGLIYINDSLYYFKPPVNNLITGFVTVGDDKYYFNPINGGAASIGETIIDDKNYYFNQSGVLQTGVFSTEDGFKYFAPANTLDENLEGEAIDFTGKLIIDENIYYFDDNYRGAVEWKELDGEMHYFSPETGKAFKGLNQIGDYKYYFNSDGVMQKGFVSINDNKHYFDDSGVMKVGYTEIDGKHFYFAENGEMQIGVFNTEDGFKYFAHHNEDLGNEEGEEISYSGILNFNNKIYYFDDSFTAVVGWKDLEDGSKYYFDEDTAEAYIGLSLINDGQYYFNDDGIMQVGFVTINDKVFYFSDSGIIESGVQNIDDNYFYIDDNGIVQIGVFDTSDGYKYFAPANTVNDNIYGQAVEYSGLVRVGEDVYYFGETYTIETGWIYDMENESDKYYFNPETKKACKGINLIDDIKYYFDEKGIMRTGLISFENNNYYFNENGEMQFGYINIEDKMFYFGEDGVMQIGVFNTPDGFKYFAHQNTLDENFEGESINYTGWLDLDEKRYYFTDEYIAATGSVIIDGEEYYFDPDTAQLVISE
Mtb hypoxia rep = PubChem AID 1159583; fluorescence inhibition, % (no concentration beside the values); M. tuberculosis hypoxia-regulated fluorescent reporter, fluorescence; hit rate 0.1% among 300,000; in the data active = fluorescence inhibition mostly above about 23%, no sharp cut-off; inactive = mostly below about 17%
PfHsp40 yeast = rescue of yeast from PfHsp40 toxicity, primary screen, S. cerevisiae, ATP luminescence; S. cerevisiae expressing PfHsp40, growth rescue; growth rescue, % at 12.5 µM; hit rate 0.68% among 340,000; AID 504582, 2011; in the data active = growth rescue above about 28%, passing the limit was not always enough; inconclusive = no clear call, values can overlap the other calls;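 also: yeast W303a lacking pdr1 and pdr3 grown in galactose medium; growth measured after three days at 30 °C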
Starred values were filed as active, the others as inactive; ? = inconclusive; . = no result given.

SMILES | MazF activator | Sa RN4220 lethal | Sa ugtP lethal | TcdB inh | Mtb hypoxia rep | PfHsp40 yeast
CCC(=O)/C=C1/Sc2ccccc2N1CC | 6 | 3 | -9 | . | . | 1
COC(=O)CC1=C(C(=O)OC)C2(C(=O)Nc3c(C)cccc32)C(C#N)=C(N)O1 (configuration not stated) | -4 | 97* | 95* | . | 0 | 0
CCOc1cc2c(cc1/C=C/c1noc(C)c1[N+](=O)[O-])OC(C)C2 (configuration not stated) | 370* | . | . | 1 | . | 0
CC(NCc1cccnc1)=C(C#N)C(=O)NCc1ccccc1 | . | 3 | -4 | . | 4 | .
C=CCNC1=C(Cl)C(=O)c2ccccc2C1=O | 2 | 95* | 90* | . | -5 | 0
O=C(CN1CCSCC1)NN=Cc1ccc(F)c(F)c1 | . | -3 | -3 | . | -2 | .
O=C(NN=Cc1ccc(Br)s1)c1c[nH]c2ccccc12 | . | -11 | -7 | . | 19 | .
COC(=O)[C@@H]1[C@@H](CO)[C@@H]2Cn3c(ccc(-c4cccc(F)c4)c3=O)[C@@H]2N1S(C)(=O)=O | . | . | . | 0 | . | .
CCOCC(=O)Nc1cc(Cl)ccc1C | 1 | 9 | 6 | 10* | . | -2
Oc1ccc(-c2nccs2)cc1 | -20 | 0 | -5 | 21* | 9 | 0
O=C(COC(=O)C1COc2ccccc2O1)Nc1cccc(Cl)c1 (configuration not stated) | 9 | 5 | 9 | 0 | 10 | 2
CC(=NNC(=O)c1nnn(-c2nonc2N)c1-c1ccc(Cl)c(Cl)c1)c1ccncc1 | . | 2 | -4 | . | -9 | .
Cc1c(Cc2ccccc2)c(NCCN(C)C)n2c(nc3ccccc32)c1C#N | 12 | 3 | 9 | 1 | 10 | 171*
COC(=O)CC1c2cc(C(F)(F)F)ccc2S(=O)(=O)N1C1CCCC1 (configuration not stated) | . | 3 | 0 | . | 15 | .
O=[N+]([O-])c1ccc(N=Nc2ncc[nH]2)cc1 | 5 | 19 | 10 | 0 | . | 85*
COc1cc(OC)c(OC)cc1C=Nn1c(-c2n[nH]c3c2CCC3)n[nH]c1=S | . | 6 | 4 | . | 8 | .
O=C(O/N=C(\c1ccccc1)c1ccncc1)c1ccccc1Cl | -5 | . | . | 4 | . | 116*
CC(=NNC(=S)Nc1cccc(C)c1)c1ccccn1 | -12 | . | . | -3 | . | 116*
CC1CC1C(=O)N1CCN(S(=O)(=O)c2cc(C(F)(F)F)cc(C(F)(F)F)c2)CC1 (configuration not stated) | -5 | 86* | 96* | 1 | 6 | -1
COC(=O)C1=C(C(=O)OC)C2N(Cc3ccccc3)c3ccccc3[C@@]23CC(CO)N(C(=O)NC2CCCC2)C3=N1 (some centres not stated) | . | 0 | -1 | . | 2 | .
O=C(NCC[C@H]1CC[C@H](NS(=O)(=O)Cc2ccccc2)[C@H](CO)O1)C1CCOCC1 | . | . | . | 1 | . | .
CO[C@@H]1CN(C)C(=O)c2cc(NC(=O)c3ccccc3F)ccc2OC[C@H](C)N(C(=O)c2ccccc2F)C[C@@H]1C | . | . | . | -1 | . | .
O=C(OCCCOC(=O)c1ccc([N+](=O)[O-])o1)c1ccc([N+](=O)[O-])o1 | 1 | 2 | 4 | -2 | 71* | 3
Cc1cc(NCCCN2CCOCC2)n2ncc(-c3ccc(Cl)cc3)c2n1 | 4 | -10 | -2 | . | 7 | 0
Cc1[nH]nc(C(=O)NN=Cc2ccccc2Cl)c1N=NN(C)C | -20 | . | . | 1 | . | 41*
SMILES | MazF activator | Sa RN4220 lethal | Sa ugtP lethal | TcdB inh | Mtb hypoxia rep | PfHsp40 yeast
Nc1[nH]c(=O)ncc1F | 9 | 7 | 1 | 0 | 7 | 370*
COc1c(N2CCN(C(=S)Nc3ccc(F)cc3)C(C)C2)c(F)cc2c(=O)c(C(=O)O)cn(C3CC3)c12 (configuration not stated) | 1 | 100* | 99* | . | . | -1
O=C(COc1ccc(Cl)cc1)Nc1ncc([N+](=O)[O-])s1 | 0 | 100* | 98* | 1 | -6 | 0
CCOC(=O)c1oc2ccc(CNC3CCCCC3)c(Cl)c2c1C | 12 | -2 | 82* | . | 10 | 2
Cc1cccc(OCC(=O)NCc2ccccc2)c1 | 2 | 8 | 7 | -2 | . | -1
Cc1ccc(CNC(=O)CSc2ccc(-c3cccs3)nn2)cc1 | 47 | 3 | 13 | 5 | -4 | 0
CCOc1ccc(C(=O)Nc2ccc(Cc3ccncc3)cc2)cc1Br | -4 | -8 | -14 | 0 | 12 | 60*
O=C(O)c1cc(-c2ccccc2Cl)n(-c2ccc(F)cc2)n1 | 12 | -8 | 1 | 2 | 10 | -1
COC(=O)C1(O)CC(C(C)C)=NN1C(=O)c1ccccc1 (configuration not stated) | 2 | 3 | 5 | 0 | -8 | 45*
Cc1ccc([C@H]2C(C(=O)O)=CC[C@@H](c3ccc(Cl)cc3)N2S(=O)(=O)c2ccc(C)cc2)cc1 | -3 | 15 | 7 | 0 | -5 | 46*
C[C@@H]1CN([C@H](C)CO)C(=O)c2cc(-c3ccncc3)cnc2O[C@@H]1CN(C)C(=O)c1ccc(F)cc1 | . | . | . | -2 | . | .
CC1(C)CC(=NNc2ccc([N+](=O)[O-])cc2[N+](=O)[O-])C(C)(C)O1 | . | 3 | 12 | . | -5 | .
N#CCC(Cc1ccccc1)N1CCN(CCc2ccccc2)CCC1=O (configuration not stated) | . | 5 | 4 | . | -1 | .
O=[N+]([O-])c1cc2oc3c(c2c(C=NCc2ccccc2)c1O)CCCC3 | -4 | 1 | -3 | . | . | 230*
CC[C@@H](C(=O)[C@@H](C)[C@@H](O)[C@H](C)[C@@H]1O[C@@H]([C@@H](CC)C(=O)O)CC[C@@H]1C)[C@H]1O[C@]2(C=C[C@@H](O)[C@]3(CC[C@@](C)([C@H]4CC[C@](O)(CC)[C@H](C)O4)O3)O2)[C@H](C)C[C@@H]1C | 6 | . | . | 1 | . | 220*
CSCC[C@H](NC(=O)OC(C)(C)C)C(=O)NN=Cc1cccc2cccnc12 | . | -4 | -6 | . | -4 | .
O=[N+]([O-])c1ccc(N=NN(CCO)CCO)cc1 | -7 | 1 | 11 | 0 | 7 | 1
COc1ccc(-c2cn(CCC(=O)NCc3ccc(C)cc3)c(-c3ccncc3)n2)cc1 | -12 | 6 | 1 | 1 | 3 | 1
Cc1nn(-c2ccccc2)c(C)c1C=NNC(=O)c1ccccc1O | . | 3 | 1 | . | 4 | .
CN(c1ccccc1)S(=O)(=O)c1ccc(C(=O)Nc2nnc(-c3ccc(F)cc3)o2)cc1 | 4 | 100* | 100* | . | -6 | .
COc1cccc(-c2sc3ccc(OC)cc3c2-c2ccc(O)cc2)c1 | -3 | . | . | 1 | . | 103*
O=C(Nc1ccc(Nc2ccccc2)cc1)c1ccc(Cl)c([N+](=O)[O-])c1 | 78* | -7 | -17 | 0 | 9 | 8
COCC#Cc1ccc2c(c1)O[C@H](CN(C)C(=O)CC1CC1)[C@H](C)CN([C@@H](C)CO)S2(=O)=O | . | . | . | 3 | . | .
C=C(C)COc1ccc(-c2[nH]ncc2-c2ccc(OC)cc2)c(O)c1 | -5 | -12 | 0 | 2 | 18 | 92*
O=C(NN=C1C(=O)c2cccc3cccc1c23)c1ccc(Cl)cc1 | . | 97* | 92* | . | 3 | .
Cc1ccc(-c2ccc3c(c2)O[C@H](CN(C)Cc2ccncc2)[C@@H](C)CN([C@H](C)CO)S3(=O)=O)cc1 | . | . | . | -1 | . | .
O=C(NN=Cc1ccc([N+](=O)[O-])o1)c1ccc2c(c1)OCO2 | . | 88* | 98* | . | 3 | .

Screens (PubChem BioAssay)
